Compound activity (PubChem)
PostGolgi yeast: growth inhibition of a yeast mutant, post-Golgi transport screen. post-Golgi transport phenotypic cell assay. inhibition, % at 10 µM. 98,000 compounds, 0.9% hits. AID 739;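 further: yeast cells grown in 1536-well plates; yeast grown about 18 h at 30C before absorbance read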
Pyk2 oligo antag: Pyk2 (human) oligomerization antagonism; AID 1347419; 99,000 compounds, 0.83% hits; Q293 cells, Pyk2 FERM NanoBiT luminescence; hits give low values; z-score (the deposit names both 25 µM and 10 µM);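 active means Z-score of -3 or lower, scaled per plate to the spread of control and sample wells; inactive means z-score above -3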;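 further: negative z-score means lost luminescence so less FERM oligomerization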
Cav3 T inh: blocks human Cav3.2 T-type calcium channel; Cav3.2-expressing cells, Fluo-4 calcium fluorescence FDSS; hits give low values; AID 449739; O95180; B-score at 10 µM; 100,000 compounds, 4% hits;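 active means single-dose well whose peak fluorescence ratio is a statistical outlier from its plate by either plate-standardised score or position-corrected B-score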
PostGolgi ctrl: growth of the yeast control strain, post-Golgi counter-screen | 98,000 compounds, 5% hits | inhibition, % at 10 µM | efflux-deficient yeast background strain, growth absorbance A615, 16 h
An asterisk follows results filed as active; · = no result shown. Compounds with a hit are over-represented: about 8% of the library has one in this group of screens. Unless noted, no stated cut-off is given here; in the data, active means inhibition above about 30%; inactive means the rest.

SMILES	PostGolgi yeast	Pyk2 oligo antag	Cav3 T inh	PostGolgi ctrl
Cc1sc2ncnc(NCc3ccccc3)c2c1C	-4	0.92	0.67	6
O=C1c2[nH]nc(-c3ccccc3O)c2C(c2cccc(O)c2)N1Cc1ccco1 (stereo not given)	6	-2.5	-5*	15
CC(C)c1ccc(C(=O)CSc2n[nH]c(-c3ccncc3)n2)cc1	95*	-0.35	2.3	63*
Clc1cccc(COn2c(-c3ccc(Cl)cc3Cl)nc3ncccc32)c1	-6	-1.6	-4.1*	71*
CC1CCN(C2CCN(S(=O)(=O)c3ccc(F)cc3)CC2)CC1	5	0.14	0.69	31*
CC(=O)C1=C(C)NC(SCC(=O)c2ccc(Cl)cc2Cl)=C(C#N)C1c1ccco1 (stereo not given)	6	-0.38	-2.6	34*
Cc1nc2c(C#N)c(C)[nH]n2c(=O)c1Cc1ccccc1	10	-1.4	·	37*
Cc1oc2c(c1C(=O)c1ccc(Cl)cc1)C(=O)C(=O)c1ccccc1-2	45*	-3.6*	·	58*
CCCCN=c1scc(-c2ccc3c(c2)NC(=O)CO3)n1N=C1CCCC1	3	0.23	0.32	65*
COc1cccc(NC(=O)CN(c2cccc(F)c2)S(C)(=O)=O)c1	-7	-0.44	0.39	22
COc1ccc(N(CC(=O)Nc2ccc(C)c(C)c2)S(=O)(=O)c2c(C)n[nH]c2C)cc1	3	-3.3*	·	3
CC1CCN(C(=O)COC(=O)[C@H](C)NS(=O)(=O)/C=C/c2ccccc2)CC1	2	0.83	-5.9*	6
CCCCn1nnnc1SCC(=O)NCc1ccccc1	-4	0.67	0.52	3
COC(=O)c1c(NC(=O)c2c(C)noc2C)sc2c1CCCCCC2	-6	·	0.38	8
O=C(Nc1cnc2sccn2c1=O)c1ccc(Cl)cc1Cl	-3	0.69	-0.042	32*
CCC(C(=O)NC(C)(C)C)N(C(=O)Cn1nnc(-c2ccccc2F)n1)c1cccc2c1CCCC2 (stereo not given)	4	0.49	-2.1	1
O=C(Cn1c(C(=O)N2CCc3ccccc3C2)cc2sccc21)c1ccccc1	-2	-4*	-1.8	28
CC(C)C(c1nnnn1C(C)(C)C)N1CCN(c2cccc(Cl)c2)CC1 (stereo not given)	6	-1.1	-3.2	90*
CC(C)NC(=O)C(Sc1ccccc1)c1ccccc1 (stereo not given)	0	-0.4	-0.29	4
Cn1nnnc1SCC(=O)N1c2ccccc2CCc2ccccc21	-2	0.03	0.0083	3
CCOc1ccccc1NC(=O)C1CC2CCCC(C1)C2=O (stereo not given)	5	1.6	1.2	29
CCOC(=O)c1cnc2scnn2c1=O	6	-0.26	·	37*
N#CC(c1ccccc1)c1ccc2c(C(F)(F)F)cc(C(F)(F)F)nc2n1 (stereo not given)	5	-2.1	0.77	51*
CC1CCCC(C)N1C(=O)Nc1cccc(Cl)c1 (stereo not given)	3	1.5	0.17	6
CCOc1cc(NC(=O)c2ccccn2)c(OCC)cc1NC(=O)CC(C)C	6	-1.9	-0.039	1
SMILES	PostGolgi yeast	Pyk2 oligo antag	Cav3 T inh	PostGolgi ctrl
Cc1cc(/C=N/n2cnnc2)c(C)n1-c1ccc(OCc2ccc(F)cc2)cc1	-1	-0.8	·	61*
Cc1sc(-c2ccncc2)nc1OC(=O)c1ccccc1	2	0.33	-0.042	7
CC(C)C(c1nnnn1C1CCCC1)N1CCCc2ccccc21 (stereo not given)	-3	0.96	-3.9*	2
Cc1nn(C)c(C)c1S(=O)(=O)N1CCCC(C(=O)NCC2COc3ccccc3O2)C1 (stereo not given)	8	·	0.9	-4
CC(C)Cc1[nH]c(=O)c(C#N)c2c1CCCC2	-10	0	0.89	7
COc1cc(NC(=O)CSc2nc(C)c(C)c(C)n2)c(C)cc1[N+](=O)[O-]	·	-0.62	·	·
CCN=c1scc(-c2ccc3c(c2)NC(=O)CO3)n1N=C1CCCC1	-6	2.8	-1.4	7
O=S(=O)(NCC(c1cccnc1)N1CCN(c2ccc(F)cc2)CC1)c1ccc(F)cc1 (stereo not given)	90*	·	-3.2	73*
COc1ccc(C(=O)NNC(=S)NC(=O)c2cc(-c3ccccc3)nc3ccccc23)cc1	-5	-1	·	3
Cc1nnc(SCC(=O)OC2CC(C)CCC2C(C)C)[nH]c1=O (stereo not given)	4	0.4	0.46	10
Cc1ccc2cc(C)c3nnc(SCC(=O)Nc4nc5c(s4)CCCC5)n3c2c1C	5	-1.7	-5.3*	0
COc1ccc(OC)c(C2=NOC(C(=O)Nc3cc(C)nn3-c3ccccc3)C2)c1 (stereo not given)	-3	·	0.36	41*
CN=Cc1cc(-c2ccccc2)sc1O	-1	0.29	·	-1
COc1ccc(Nc2nc(NC(C)(C)C)nc(N3CCCC3)n2)c(OC)c1	5	-2.7	-0.1	63*
Cc1snc(S(=O)(=O)/C(C#N)=N/Nc2cccc(C(F)(F)F)c2)c1C#N	0	0.48	-6.2*	8
c1ccc(-c2nnc(N3CCN(c4ccccn4)CC3)c3ccccc23)cc1	8	-2.4	-5.6*	69*
CS(=O)(=O)N1CCN(c2ccccc2NC(=O)c2ccc(Br)o2)CC1	3	-0.46	-1.4	42*
CCc1cccc(C)c1NC(=S)NCc1ccc2[nH]c(C)cc2c1	·	·	-2.4	·
CCCCCCCCC(=O)NC(NC(=S)N1CCOCC1)C(Cl)(Cl)Cl (stereo not given)	·	-0.04	-4.2*	·
O=C1C=C(c2ccccc2)C(=O)N1Nc1ccccc1	104*	0.97	0.15	30
CC(C)(C)c1ccc(-c2nnc3sc(-c4ccccn4)nn23)cc1	-3	·	-1.1	35*
CC1CC(C)(C)N(C(=O)CN2C(=O)c3ccccc3C2=O)c2ccccc21 (stereo not given)	·	-0.69	4.5*	·
Cc1ccccc1-n1c(SCC(=O)c2cc(C)n(C)c2C)nnc1-c1ccncc1	9	0.69	1.6	3
O=C1c2ccccc2C(Nc2ccc(F)c(Cl)c2)N1Cc1ccco1 (stereo not given)	0	·	-6*	26
CC(C)Cc1nc(N2CCN(C(=O)C(C)C)CC2)c(C#N)c2c1CCC2	9	-0.74	-5.7*	23
SMILES	PostGolgi yeast	Pyk2 oligo antag	Cav3 T inh	PostGolgi ctrl
COc1ccc(-n2c(COc3ccc(C)cc3)nnc2SCc2ccc(C#N)cc2)cc1	-1	-1	-2.6	15
COCCN1C(=O)C(=O)/C(=C(/O)c2cccc(OC)c2)C1c1ccco1 (stereo not given)	-4	0.27	-1.3	32*
COc1cccc(-c2nc(CS(=O)CC(=O)NCc3ccc4c(c3)OCO4)c(C)o2)c1 (stereo not given)	3	·	-5*	4
Cn1c(OCc2cccnc2)nc2c1c(=O)n(Cc1ccccc1)c(=O)n2C	-2	-0.08	2.2	4
COc1ccc(OC)c(NC(=O)CSc2nnc(Cc3cccn3C)n2CCc2ccccc2)c1	-3	0.42	-3.6	0
O=C(c1ccc(Cl)s1)N1CCc2ccccc21	0	-0.77	-0.27	7
O=C(NCc1ccccc1)C(c1ccccc1)N(Cc1ccc2c(c1)OCO2)C(=O)Cc1cccs1 (stereo not given)	·	-1.7	-1.9*	·
Cn1c(SCC(=O)N2CCN(c3ccccc3)CC2)nnc1-c1ccncc1	·	1.8	-0.08	·
